Screening results from PubChem.
PrPC TRFRET: inhibitors of human cell surface prion protein PrPC; AID 720596; TR-FRET read-out; P04156; 370,000 compounds, 0.43% hits; inhibition, % at 13.8 µM; in the data active means inhibition above about 24%; further: 0% = median of the test wells and 100% = reference compound wells
CCHFV vOTU inh: blocks the CCHF virus ovarian tumor domain protease. CCHFV vOTU protease, Pep-AMC fluorescence. inhibition, % at 11.5 µM. 370,000 compounds, 0.55% hits; in the data active means inhibition above about 30%; further: 0% = vehicle wells with enzyme and 100% = no enzyme wells
VHR inh abs: inhibitors of human VHR1 phosphatase (DUSP3); 290,000 compounds, 0.52% hits; inhibition, % at 13.3 µM; P51452; recombinant VHR phosphatase, pNPP absorbance; in the data active means inhibition above about 50%
Target sequence (P51452 whole entry, looked up): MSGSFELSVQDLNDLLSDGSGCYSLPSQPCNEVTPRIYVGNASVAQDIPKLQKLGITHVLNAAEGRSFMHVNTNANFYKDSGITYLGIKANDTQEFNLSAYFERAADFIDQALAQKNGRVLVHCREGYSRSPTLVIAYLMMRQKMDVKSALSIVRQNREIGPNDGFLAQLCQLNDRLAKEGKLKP
Vc quorum ag-1: induces V. cholerae light production without autoinducers. 350,000 compounds, 0.16% hits. AID 588436. activation, % at 18.7 µM. V. cholerae BH1578 lux reporter, luminescence, 6 h; in the data active means activation mostly above about 9.7%, no sharp cut-off
Yp Topo-I inh: Y. pestis Topo-I inhibition via cleavage products. Y. pestis Topo-I cleavage product accumulation, plate reader. activity, % at 10 µM. 360,000 compounds, 0.064% hits; in the data active means activity above about 50%, passing the limit was not always enough
MazEF act: MazEF (E. coli) toxin RNase activation. activation, % at 20 µM. 350,000 compounds, 0.32% hits. AID 504720. P0AE70. FAM/BHQ RNA-DNA oligo cleavage fluorescence, 5 h; in the data active means activation above about 50%
Target sequence (P0AE70 whole entry, looked up): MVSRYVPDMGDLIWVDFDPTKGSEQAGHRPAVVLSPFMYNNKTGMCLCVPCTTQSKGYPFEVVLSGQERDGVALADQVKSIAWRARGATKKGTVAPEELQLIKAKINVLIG
Vc quorum ag-2: inducers of V. cholerae quorum light production without autoinducers. shares compounds with Vc quorum ag-1. V. cholerae BH1578 lux reporter, luminescence, 6 h. activation, % at 50 µM. 620 tested, under 10 active. AID 602243; call rule not given here
* hit, by the source's call; i = inactive; . = no result given. A selection: hits, their analogues and other compounds. The true share with any hit is near 1.8%.

SMILES	PrPC TRFRET	CCHFV vOTU inh	VHR inh abs	Vc quorum ag-1	Yp Topo-I inh	MazEF act	Vc quorum ag-2
Cc1ccc(OCCNC(=O)c2ccc(C)o2)cc1	-4.7	25.2	.	59.0*	-11.4	-2.8	104.8
COC(=O)c1cc(C(=O)OCC(=O)c2ccc3c(c2)NC(=O)CO3)cc([N+](=O)[O-])c1	-3.6	-5.9	.	14.3	-4.3	10.0	9.6
Cc1ccc2onc(CC(=O)O)c2c1	2.9	-8.0	8.2	23.7	-0.5	2.4	0.1
CCCC(=O)NC1CCCc2c1cnn2-c1ccc(C)c(C)c1 (centres undefined)	-0.5	-11.0	6.5	23.3	5.0	8.1	-0.2
CN1[C@H](Cc2ccccc2)COc2cc(N3CCCC3)ccc2S1(=O)=O	-0.3	17.4	.	.	.	.	.
COc1cccc(CN2CCC(C(=O)Nc3ccc(-c4cccc(C)c4)cc3)CC2)c1O	-18.3	1.3	13.6	-2.3	-7.3	10.6	.
Cc1ccc(S(=O)(=O)c2nc(S(=O)(=O)c3ccc(C)cc3)c(N3CCN(CCO)CC3)s2)cc1	1.6	19.6	1.3	-0.4	31.8	-5.4	.
CCC1(CC)NC(=O)N(CC(=O)OCC(=O)NC(=O)c2ccccc2OC)C1=O	-5.3	-6.3	.	14.3	-9.0	2.8	0.0
CCc1cccc2c(C(C)c3ccccc3O)c[nH]c12 (centres undefined)	-2.0	2.7	.	.	.	.	.
COc1ccc(C(=O)C2(C(=O)NCc3ccccc3)CC(c3ccccc3C(F)(F)F)=NO2)cc1 (centres undefined)	9.3	14.8	.	.	.	.	.
CCCCC[C@@H]1C=C(C(=O)O)[C@H](c2ccc(C)cc2)N1S(=O)(=O)c1ccc(C)cc1	8.9	27.5	.	-0.7	15.6	-0.2	.
Cc1csc(=O)n1CC(=O)OCC(=O)NNC(=O)c1ccc(Cl)cc1	6.7	-3.2	.	-0.7	-0.1	8.4	.
CCNC(=S)Nc1cccc(F)c1C	-0.3	-10.7	-7.1	-0.7	-2.2	8.8	.
COCC(=O)N1C[C@H]2CON(C)[C@H]2C[C@H]1c1ccc(N2CCCCC2)cc1	-6.6	1.8	.	.	.	.	.
COc1cc(/C=N/N=C2/C(=O)Nc3ccccc32)ccc1O	-13.4	18.2	-1.6	-2.7	-5.6	3.4	.
Cc1oc(-c2ccccc2F)nc1CS(=O)(=O)CC(=O)NCCCN1CCc2ccccc2C1	-11.8	7.4	25.2	-0.5	20.8	3.1	.
CCCCNC(=O)c1ccccc1NC(=O)CCSc1ccccc1	3.1	0.7	-11.5	12.5	7.1	3.8	0.4
Cc1noc(C)c1C(=O)OCC(=O)c1c[nH]c2ccccc12	2.8	16.3	17.7	12.5	2.7	9.8	0.2
CSc1ccccc1NC(=O)COc1ccc(S(=O)(=O)N2CCCC2)cc1	3.3	10.5	-8.6	12.5	1.1	2.4	0.1
COC(=O)Cn1nc(-c2ccccc2)c2ccccc21	5.2	-15.9	-5.3	12.5	10.7	5.7	0.0
Cc1onc(-c2ccccc2)c1C(=O)Nc1nc2c(s1)CCCC2	-5.6	9.3	-6.0	7.6*	-0.6	-2.0	-0.1
COc1cc2c(cc1NC(=O)CSc1nnc(-c3cccnc3)n1-c1ccc(Br)cc1)oc1ccccc12	3.9	5.4	.	.	.	.	.
Cc1ccc(OCCCC(=O)N(C)CC(=O)Nc2ccccc2Cl)cc1	-3.1	-2.3	.	12.5	31.9	1.3	0.0
C=CCOC(=O)N1CCN(C(=O)c2ccc3c(c2)nc(C)n3C2CCCC2)CC1	7.6	11.8	.	.	.	.	.
CCCN(CCC)CC(O)CN(c1ccccc1)S(=O)(=O)c1ccc(C)cc1 (centres undefined)	-1.5	-6.5	27.3	-0.3	11.7	8.1	.
CCCOC(=O)c1ccc(NC(=O)C2CCCO2)cc1 (centres undefined)	-2.0	24.1	-12.0	16.7*	-5.1	6.8	0.1
Cc1cccc(C)c1N(CC(=O)NCc1ccco1)C(=O)CNS(=O)(=O)c1ccc(F)cc1	-3.7	-10.1	-9.4	i	18.1	-1.1	.
O=C(CCNC(=O)c1ccc(Cl)cc1)NCC(c1ccco1)N1CCCCC1 (centres undefined)	-2.7	5.7	.	14.3	15.0	-1.0	0.1
